Data on 31 compounds can be found in PubChem BioAssay (EPA / NIEHS).

Activity calls are given as the source filed them. The calls were made as follows: active = hit-call score of the fitted dose curve at least 0.9, where 1 is the maximum; inactive = score below 0.9.

Read-out in the first assay: Interleukin 6 (IL6), IL6 (gene 3569)
Description: LTEA_HepaRG_IL6: Life Technologies and Expression Analysis (LTEA) Assay for Interleukin 6 (IL6) using HepaRG (AID 2283509). Conditions: mRNA level, 48 h; actives raise or lower the signal. In short, it runs like this:
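qRT-PCR read-out of IL6 transcript, normalized to three housekeeping genes, after 48 h chemical exposure of HepaRG cells; 8-point half-log series, top 100 uM, 0.5% DMSO vehicle. Bidirectional curve fitting against DMSO baseline.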
As to `CC(C)(C)c1cc(C(C)(C)C)c(O)c(C(C)(C)C)c1`, the compound was called inactive.
In the case of `Cc1cc(C)c(O)c(C)c1`, the result was inactive.
`CCCCC(CC)COC(=O)CCCCC(=O)OCc1ccccc1` (configuration not stated): the outcome was inactive.
Still for that read-out and setting: then `c1ccc2c(c1)ccc1ccccc12`, with “inactive”; and `CCCCCCCCOC(=O)CCCCCCCCC(=O)OCCCCCCCC`, with “inactive”.
The same measure, in the same setting: the same measure for `CC(C)(C)c1ccc(O)c(C(C)(C)C)c1`: “inactive”; for `O=C(OCCOCCOC(=O)c1ccccc1)c1ccccc1`: “inactive”; for `CCCOc1sc(C(=O)N2CCC(c3cc(CN)ccc3F)CC2)c(C)c1Br`: “inactive”.
As to `CCc1nn(C2CCCCC2)c2cc(C3(C#N)CCC(C(=O)O)CC3)ccc12` (configuration not stated), the AC50 (commonly the concentration at which the activity in the assay is half-maximal) was 84.9 µM (active).
Turning to `COCC(C)OCC(C)O` (configuration not stated), the compound was classed as inactive.
The same measure, in the same setting: the same measure for `CC(C)(C)CC(C)(C)c1ccc(O)c(-n2nc3ccccc3n2)c1`: “inactive”; for `CC(O)CO` (configuration not stated): “inactive”; for `COc1ccc([N+](=O)[O-])cc1N`: “inactive”.
The same measure, in the same setting: then `CCCCCCCCCCCCN1CCCC1=O`, with “inactive”.
Same read-out and setting: the same measure for `OCCC(F)(F)C(F)(F)C(F)(F)C(F)(F)C(F)(F)C(F)(F)F`: “inactive”.
As to `CCCCCCCCCCCCc1ccccc1S(=O)(=O)O`, the AC50 was 79.6 µM (active).
As to `OCCC(F)(F)C(F)(F)C(F)(F)C(F)(F)C(F)(F)C(F)(F)C(F)(F)C(F)(F)F`, the result was inactive.
Still for that read-out and setting: then `CCCCOCCO`, with “inactive”; and `CCCCCCCCCCCCCCCS(=O)(=O)Oc1ccccc1`, with “inactive”; and `CC(C)(C)c1cccc(C(C)(C)C)c1O`, with “inactive”.
Regarding `CCC(=C(c1ccc(O)cc1)c1ccc(OCCN(C)C)cc1)c1ccccc1`, the AC50 was 91.8 µM (active).
On to `CC(C)CCCCCCOC(=O)CCCCC(=O)OCCCCCCC(C)C`, for which the result was inactive.
In the case of `CN1CCN(c2ccccc2/C=C2\SCCN(c3ccc(Cl)c(Cl)c3)C2=O)CC1`, the AC50 was 92.2 µM (active).
Still for that read-out and setting: then `O=C(O)Cc1cc(I)c(Oc2cc(I)c(O)c(I)c2)c(I)c1`, with 54 µM (active).
Turning to `CC(=O)CC(C)(C)O`, the compound was called inactive.
`CCN(CC)CCNc1ccc(CNC=O)c2sc3ccc(OC)cc3c(=O)c12`: the AC50 is 76.8 µM (active).
Take `OC1CCC(C2CCCCC2)CC1` (configuration not stated): the outcome was inactive.
Consider `O=c1c(-c2ccc(O)cc2)coc2cc(O)ccc12`, for which the compound was called inactive.
Turning to `CN(C)C=O`, the call was inactive.
With `NC(=O)N(O)[C@@H]1C=C[C@H](Oc2cccc(Oc3ccc(F)cc3)c2)C1`, the AC50 is 38.6 µM (active).
Take `CC[C@H](C)[C@@H](C(=O)O)n1sc2ccccc2c1=O`: the compound was called inactive.

Read-out in another assay: Interleukin 6 Receptor (IL6R), IL6R (gene 3570)
The experiment in a line: LTEA_HepaRG_IL6R: Life Technologies and Expression Analysis (LTEA) Assay for Interleukin 6 Receptor (IL6R) using HepaRG (AID 2283510).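 As to AC50: differentiated human HepaRG liver cells in serum-free induction medium; TaqMan qRT-PCR signal normalized to ACTB GAPDH and POLR2A housekeeping genes.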 As to conditions: mRNA level, 48 h; actives raise or lower the signal. The method, boiled down: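 Cells were thawed, plated and cultured 48 h, then medium was changed to serum-free induction medium. Chemicals were added in duplicate (100 uM top, half-log steps, 0.5% DMSO) for 48 h. Lysates were analyzed by qRT-PCR for IL6R expression.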
`CC(C)(C)c1cc(C(C)(C)C)c(O)c(C(C)(C)C)c1`: the compound was classed as inactive.
As to `Cc1cc(C)c(O)c(C)c1`, the compound was classed as inactive.
Still for that read-out and setting: then `CCCCC(CC)COC(=O)CCCCC(=O)OCc1ccccc1` (configuration not stated), with “inactive”.
Consider `c1ccc2c(c1)ccc1ccccc12`, for which the outcome was inactive.
Still for that read-out and setting: the same measure for `CCCCCCCCOC(=O)CCCCCCCCC(=O)OCCCCCCCC`: “inactive”.
On the same count and under the same terms, then `CC(C)(C)c1ccc(O)c(C(C)(C)C)c1`, with “inactive”.
Same read-out and setting: then `O=C(OCCOCCOC(=O)c1ccccc1)c1ccccc1`, with “inactive”; and `CCCOc1sc(C(=O)N2CCC(c3cc(CN)ccc3F)CC2)c(C)c1Br`, with “inactive”; and `CCc1nn(C2CCCCC2)c2cc(C3(C#N)CCC(C(=O)O)CC3)ccc12` (configuration not stated), with “inactive”.
As to `COCC(C)OCC(C)O` (configuration not stated), the compound was classed as inactive.
Same read-out and setting: then `CC(C)(C)CC(C)(C)c1ccc(O)c(-n2nc3ccccc3n2)c1`, with “inactive”.
Consider `CC(O)CO` (configuration not stated), for which the result was inactive.
The same measure, in the same setting: then `COc1ccc([N+](=O)[O-])cc1N`, with “inactive”; and `CCCCCCCCCCCCN1CCCC1=O`, with “inactive”.
In the case of `OCCC(F)(F)C(F)(F)C(F)(F)C(F)(F)C(F)(F)C(F)(F)F`, the call was inactive.
Take `CCCCCCCCCCCCc1ccccc1S(=O)(=O)O`: the AC50 is 83 µM (active).
For the compound `OCCC(F)(F)C(F)(F)C(F)(F)C(F)(F)C(F)(F)C(F)(F)C(F)(F)C(F)(F)F`, the call was inactive.
The same measure, in the same setting: then `CCCCOCCO`, with “inactive”; and `CCCCCCCCCCCCCCCS(=O)(=O)Oc1ccccc1`, with “inactive”; and `CC(C)(C)c1cccc(C(C)(C)C)c1O`, with “inactive”.
On to `CCC(=C(c1ccc(O)cc1)c1ccc(OCCN(C)C)cc1)c1ccccc1`, for which the AC50 was 93.2 µM (active).
With `CC(C)CCCCCCOC(=O)CCCCC(=O)OCCCCCCC(C)C`, the outcome was inactive.
Regarding `CN1CCN(c2ccccc2/C=C2\SCCN(c3ccc(Cl)c(Cl)c3)C2=O)CC1`, the AC50 is 50 µM (active).
On the same count and under the same terms, the same measure for `O=C(O)Cc1cc(I)c(Oc2cc(I)c(O)c(I)c2)c(I)c1`: 55 µM (active).
For the compound `CC(=O)CC(C)(C)O`, the result was inactive.
In the case of `CCN(CC)CCNc1ccc(CNC=O)c2sc3ccc(OC)cc3c(=O)c12`, the AC50 is 22 µM (active).
`OC1CCC(C2CCCCC2)CC1` (configuration not stated): the result was inactive.
`O=c1c(-c2ccc(O)cc2)coc2cc(O)ccc12`: the result was inactive.
Same read-out and setting: then `CN(C)C=O`, with “inactive”.
The same measure, in the same setting: then `NC(=O)N(O)[C@@H]1C=C[C@H](Oc2cccc(Oc3ccc(F)cc3)c2)C1`, with “inactive”; and `CC[C@H](C)[C@@H](C(=O)O)n1sc2ccccc2c1=O`, with “inactive”.
